Hit rate of the full screen: of about 220,000 compounds, about 910 (0.41%) were called active.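 How the source made its calls: active means primary inhibition above the hit cutoff, then over 50% inhibition at one or more dose response concentrations (cut at about 23% in these data, passing the limit was not always enough); inconclusive means conflicting primary data, or primary hits not chosen for dose response; inactive means low primary inhibition, or under 50% at every dose.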 Only a selection was taken, and actives are over-represented in it overall. Results with a measured potency or affinity are listed apart.

Sequence of Aminopeptidase N (Plasmodium falciparum (isolate 3D7)) (O96935 whole entry, looked up): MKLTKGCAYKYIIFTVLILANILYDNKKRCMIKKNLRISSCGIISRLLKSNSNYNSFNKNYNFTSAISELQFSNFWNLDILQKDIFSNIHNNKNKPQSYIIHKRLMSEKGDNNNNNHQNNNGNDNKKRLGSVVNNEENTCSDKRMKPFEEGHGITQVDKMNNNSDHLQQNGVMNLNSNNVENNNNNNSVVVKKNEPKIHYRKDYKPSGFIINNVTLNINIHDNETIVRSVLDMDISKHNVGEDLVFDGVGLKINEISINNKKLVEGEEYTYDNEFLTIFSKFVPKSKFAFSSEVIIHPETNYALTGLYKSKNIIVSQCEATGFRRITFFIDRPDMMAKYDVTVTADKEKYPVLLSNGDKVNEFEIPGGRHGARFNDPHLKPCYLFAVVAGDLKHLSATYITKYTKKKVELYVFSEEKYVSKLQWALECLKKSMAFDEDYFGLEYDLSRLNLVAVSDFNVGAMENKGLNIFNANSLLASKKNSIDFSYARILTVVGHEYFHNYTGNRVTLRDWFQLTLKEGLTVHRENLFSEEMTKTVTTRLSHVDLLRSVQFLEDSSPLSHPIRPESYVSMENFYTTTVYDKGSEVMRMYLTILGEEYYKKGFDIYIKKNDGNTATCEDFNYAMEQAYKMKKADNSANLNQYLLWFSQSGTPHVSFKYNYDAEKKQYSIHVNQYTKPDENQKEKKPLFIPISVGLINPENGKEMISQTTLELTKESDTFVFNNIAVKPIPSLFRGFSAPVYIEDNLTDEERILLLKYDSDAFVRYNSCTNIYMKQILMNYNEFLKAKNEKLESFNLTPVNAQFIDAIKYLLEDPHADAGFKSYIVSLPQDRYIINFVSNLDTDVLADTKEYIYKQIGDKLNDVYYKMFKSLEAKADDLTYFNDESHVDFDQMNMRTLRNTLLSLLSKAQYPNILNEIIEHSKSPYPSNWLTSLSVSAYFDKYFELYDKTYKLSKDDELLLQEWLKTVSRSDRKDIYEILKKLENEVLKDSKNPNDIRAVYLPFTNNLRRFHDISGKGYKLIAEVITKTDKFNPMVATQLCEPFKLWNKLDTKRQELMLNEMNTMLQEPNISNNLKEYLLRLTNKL

This experiment addresses Aminopeptidase N (Plasmodium falciparum (isolate 3D7)) (UniProt O96935). Nature of the experiment: P. falciparum M1AAP inhibitors, biochemical, fluorogenic H-Leu-NHMec substrate, 1536-well (AID 1445).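 Further: plate controls were DMSO full reaction for no effect and no enzyme background for full effect.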 The following applies: recombinant M1AAP, H-Leu-NHMec fluorogenic kinetic assay; at 30 µM, hits give high values unless noted.
Turning to `Cc1occc1C(=O)N/N=C/c1ccccn1`, the inhibition is 3.01% (inactive). For the compound `CCOc1ccc2nc(NC(=O)CSc3ccc(Cl)cc3)sc2c1`, the inhibition is 2.68% (inactive).

For the compound `O=C(CSc1nnc(-c2ccccc2)n1C1CCCCC1)Nc1ccc(S(=O)(=O)Nc2ccccn2)cc1`, the inhibition was 1.56% (inactive).

Take `COCCNC(=O)c1cc2cc(Br)cc(Br)c2oc1=O`: the inhibition is 2.6% (inactive). The same measure for `COc1cc(C)c(S(=O)(=O)NC2CC(C)(C)NC(C)(C)C2)cc1C`: -4.25% (inactive); for `CC(C)S(=O)(=O)C1=NSC2=NC(=O)/C(=C\c3ccc(-c4cccc(C(=O)O)c4)o3)C(=N)N21`: 17.7% (inactive); for `COCCCNc1ccc([N+](=O)[O-])cc1C(=O)Nc1cccc(C)n1`: 2.01% (inactive). To `N/C(=N\OC(=O)CCCOc1ccccc1)c1ccc(Br)cc1` belongs 5.3% (inactive).

On to `CCCC(=O)Nc1c(-c2cccs2)c(=O)c2ccccc2n1CC`, for which the inhibition was 3.31% (inactive). As to `CCOc1cc(C(=O)N(C)Cc2cc3ccccc3[nH]c2=O)cc(OCC)c1OCC`, the inhibition was 4.4% (inactive).

Take `CC(=O)NCc1cc(-c2nn(C)c(=O)c3ccccc23)ccc1C`: the inhibition is 12.1% (inactive).

`Cc1ccc2c(c1)-c1c(cnn1CC(=O)N(Cc1ccco1)C1CCCCC1)CO2`: the inhibition is 4.81% (inactive). The same measure for `CCc1cccc(CC)c1NC(=S)NCCc1c(C)[nH]c2ccccc12`: 0.39% (inactive).

Regarding `COc1ccc(/C=C/C(=O)NC(=S)NNC(=O)c2cccnc2)cc1`, the inhibition is -8.48% (inactive). The same measure for `CC(=O)NC(=S)Nc1ccc([N+](=O)[O-])cc1C`: 3.35% (inactive); for `CCN(CC)S(=O)(=O)c1ccc(-c2nnc(SCC(C)=O)o2)cc1`: 26.5% (active); for `O=C(NCCCc1ccccc1)C1CC(=O)N(c2ccc3c(c2)OCCO3)C1` (stereo not drawn): 2.32% (inactive). To `CCCCCCCC[n+]1cccc2c3ccccc3ccc21` belongs 29.8% (inactive).

For `Cc1ccc(Cl)cc1NC(=O)COC(=O)C1CC1`, the inhibition was -9.09% (inactive). To `O=C(O)c1cccc2c1C(=O)c1ccccc1C2=O` belongs 15.9% (inactive). For `CCOc1cccc(Nc2cc3n(c(=O)n2)CCc2cc(OC)c(OC)cc2-3)c1`, the inhibition is 12.6% (inactive). To `Cc1c(N/C=C/C(=O)c2ccc(Cl)cc2)c(=O)n(-c2ccccc2)n1C` belongs 4.02% (inactive).

For the compound `Cc1nc2ccccc2c(=O)n1NC(=O)C1CCCCC1`, the inhibition was 0.92% (inactive). To `CCSc1nnc(-c2cc3c(s2)-c2ccccc2CC3)o1` belongs 19.1% (inactive); to `Cc1nc(NCc2ccco2)c2oc3ccccc3c2n1`, 25.6% (active). For `CCOc1ccccc1NC(=S)N1CCCc2ccccc21`, the inhibition is 2.13% (inactive). To `Cc1ccc(C(=O)C2=C(O)C(=O)N(Cc3ccccc3)C2c2cccnc2)o1` (stereo not drawn) belongs 15.2% (inactive); to `Cc1ccc(NC(=S)C2=C(O)c3sccc3N(C)S2(=O)=O)cc1`, 25.2% (active). Take `Cc1nn(-c2cc(N3CCCC3)ccc2[N+](=O)[O-])c(=O)c2ccccc12`: the inhibition is 8.6% (inactive).

As to `CCn1c(C)cc(/C=C2\SC(=O)N(CC(=O)Nc3ccc(C)c(C)c3)C2=O)c1C`, the inhibition was 2.14% (inactive). Turning to `Cc1cccc(C)c1NC(=O)C1C2C=CC(C2)C1C(=O)NCc1ccccn1` (stereo not drawn), the inhibition was 15.1% (inactive). The same measure for `CC(=O)Nc1ccc(NC(=O)C2CCCN2C(=O)Nc2ccc(F)c([N+](=O)[O-])c2)cc1` (stereo not drawn): 2.21% (inactive); for `CN1C(=O)/C(=N\OC(=O)c2cccc3ccccc23)c2ccccc21`: 5.56% (inactive).

`COC(CNC(=O)C1CCCCC1C(=O)O)OC` (stereo not drawn): the inhibition is -2.33% (inactive). Take `COc1ccc(/C=C/C(=O)c2ccc(Cl)s2)cc1O`: the inhibition was 9.54% (inactive). With `O=C(CSc1nnnn1-c1cccc2ccccc12)NC(C(=O)O)(c1ccccc1)c1ccccc1`, the inhibition was 23.1% (inactive).

With `Cc1cc(C)c(S(=O)(=O)NCC(=O)O)cc1C`, the inhibition is -7.15% (inactive). `CCOc1[nH]n(-c2ccccc2)c(=O)c1C=Nc1ccccc1`: the inhibition is 7.67% (inactive). To `O=C(O)c1ccc(NS(=O)(=O)c2cc(Cl)ccc2Cl)cc1` belongs 5.33% (inactive); to `CCCCN(C)Cc1c(O)ccc2c(-c3ccccc3)cc(=O)oc12`, 3.86% (inactive); to `Cc1nnc2sc(-c3ccccn3)nn12`, -1.47% (inactive). The same measure for `CCCCN(C)C1=Nc2cccc3cccc1c23`: 26.3% (active); for `Cc1ccc(-c2cc(C(=O)O)c3ccccc3n2)c(C)c1`: 3.63% (inactive); for `C=CCn1c(COc2ccccc2)nnc1SC(C)C(=O)N/N=C/c1cc(Cl)ccc1O` (stereo not drawn): 46.5% (active). To `CCCC(=O)c1cn(CC(=O)OC)c2ccccc12` belongs 1.35% (inactive); to `COc1ccc(N/N=C(\C=N\O)C(=O)c2ccc(OC)cc2)cc1`, 24.1% (active). `CCc1cc(=O)oc2cc(C)cc(OCc3nn[nH]n3)c12`: the inhibition is 9.2% (inactive). Take `COc1ccc(/C=C/C(=O)NCC2COc3ccccc3O2)c(OC)c1` (stereo not drawn): the inhibition was 6.8% (inactive). `COc1cc(/C=C2\SC(=S)N(Nc3ccccc3)C2=O)cc(OC)c1OC`: the inhibition is 0.45% (inactive). Turning to `O=C(NCc1ccccc1)C1CCCN(S(=O)(=O)c2cccnc2)C1` (stereo not drawn), the inhibition is 20% (inactive).

For the compound `COc1ccc(-c2nc(C#N)c(NCCCN3CCOCC3)o2)cc1`, the inhibition is 27.7% (active). To `CS(=O)(=O)N(CC(=O)Nc1ccccc1Cl)c1ccc(Cl)cc1` belongs 4.49% (inactive); to `CCc1nnc(NS(=O)(=O)c2ccc(NC(=S)NC(=O)/C=C/c3ccc(C(C)C)cc3)cc2)s1`, 19.8% (inactive). The same measure for `O=C(O)CCN1C(=O)/C(=C\c2ccc(-c3nc4ccccc4s3)o2)SC1=S`: 20.7% (inactive); for `Oc1ccc(C2=Nn3c(nnc3-c3ccco3)SC2)cc1O`: 29.3% (active); for `O=C(O)c1ccc(N2C(=O)c3cccc4c(C(=O)O)ccc(c34)C2=O)cc1`: 10.1% (inactive).

For the compound `CCC/C(O)=C1\C(=O)CCCC1=NCCc1ccc(OCC)c(OCC)c1`, the inhibition is 5.18% (inactive). As to `CCc1cc(=O)oc2cc(C)c(CN3CCCC3)c(O)c12`, the inhibition is 13.6% (inactive).

Source of the values: PubChem BioAssay AID1445 (SRMLSC, 2008).
